TDP1 inh – qHTS Assay for Inhibitors of Tyrosyl-DNA Phosphodiesterase (TDP1); recombinant TDP1, AlphaScreen DNA substrate cleavage; Potency, µM (doses to about 130 µM), for the others: at the top dose activity change, negative = inhibition, hits mostly inhibitors; 350,000 compounds, 0.28% hits; AID 485290, 2010; further: potency means the concentration at half of the fitted maximal effect; on the % scale 0 is the no-effect control and ±100 the full control effect; nearly all actives have a fitted effect of over 40% in size
Target sequence (Q9NUW8 whole entry, looked up): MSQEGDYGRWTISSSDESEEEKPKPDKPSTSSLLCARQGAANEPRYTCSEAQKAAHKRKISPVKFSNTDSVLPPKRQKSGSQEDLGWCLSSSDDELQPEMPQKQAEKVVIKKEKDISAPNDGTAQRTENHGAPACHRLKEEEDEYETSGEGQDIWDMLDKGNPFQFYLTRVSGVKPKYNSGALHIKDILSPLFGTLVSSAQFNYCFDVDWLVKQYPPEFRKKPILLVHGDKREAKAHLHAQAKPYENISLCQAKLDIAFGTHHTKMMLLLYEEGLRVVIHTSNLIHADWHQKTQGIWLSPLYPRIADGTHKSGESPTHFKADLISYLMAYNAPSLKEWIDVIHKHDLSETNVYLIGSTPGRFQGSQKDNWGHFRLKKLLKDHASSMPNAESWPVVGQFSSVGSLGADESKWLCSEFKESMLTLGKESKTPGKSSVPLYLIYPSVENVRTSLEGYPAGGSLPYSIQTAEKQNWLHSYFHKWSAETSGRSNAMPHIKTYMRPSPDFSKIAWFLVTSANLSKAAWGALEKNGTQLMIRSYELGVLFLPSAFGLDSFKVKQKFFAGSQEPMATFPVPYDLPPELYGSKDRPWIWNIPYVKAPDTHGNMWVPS
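Recombinant human Tdp1 (E. coli-expressed, 1 nM final) preincubated with compounds 15 min at room temperature, then 5'-biotin/3'-phosphotyrosine-FITC DNA substrate (15 nM final) added for 5 min. AlphaScreen beads (10 ug/ml final) added 10 min; cleavage lowers signal.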
Six1-Eya2 blk – qHTS Assay for Inhibitors of the Six1/Eya2 Interaction; Homeobox protein SIX1 (Homo sapiens) + Protein phosphatase EYA2 (Homo sapiens), …; AlphaScreen GST-Six1/His-Eya2 binding, biochemical; stronger effect = lower value; activity change, % (no concentration beside the values); 360,000 compounds, 0.56% hits; in the data active means activity change below about -65%; inconclusive means mostly about -30% to -63%; further: on the % scale 0 is the no-effect control and ±100 the full control effect
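Compounds are tested against tagged Six1 and Eya2 proteins bridged by glutathione donor and nickel acceptor beads; after a one-hour incubation at 37 °C without light, AlphaScreen emission is recorded.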
CtBP-E1A blk – qHTS Assay for Inhibitors of the CtBP/E1A Interaction | AID 651724, 2012 | AlphaScreen GST-E1A/His-CtBP binding, 1536-well; stronger effect = lower value | CtBP / adenovirus E1A interaction (AlphaScreen) | 340,000 compounds, 0.49% hits | activity change, % (no concentration beside the values); in the data active means activity change below about -65%; inconclusive means mostly about -30% to -63%; further: on the % scale 0 is the no-effect control and ±100 the full control effect
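AlphaScreen with 125 nM GST-E1A and 125 nM His-CtBP (5X stocks) in Tris pH 8.0, 300 mM NaCl, BSA, Tween 20, TCEP. Compounds preincubated 2 h at 37 deg C, then glutathione donor/nickel acceptor beads added for 1 h at 37 deg C in dark.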
HP1b chromo inh – HTS for Inhibitors of HP1-beta Chromodomain Interactions with Methylated Histone Tails; Chromobox protein homolog 1 (Homo sapiens), P83916; AlphaScreen HP1-beta / biotin-H3K9me3 peptide binding; 390,000 compounds, 0.56% hits; Potency, µM (doses to about 114 µM), for the others: at the highest dose activity change, negative = inhibition, usual class: inhibitors; AID 540317, 2011; further: potency means the concentration at half of the fitted maximal effect; nearly all actives have a fitted effect of over 70% in size
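Compound inhibition of the preformed complex between 50 nM HP1-beta and 50 nM biotinylated H3K9me3 peptide was read by AlphaScreen. Buffer was PBS pH 7.4 with 0.01% Tween-20. Incubations ran 30 min at room temperature, with 10 ug/mL donor/acceptor beads.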
BAZ2B block – qHTS Assay for Inhibitors of BAZ2B; 360,000 compounds, 4.4% hits; AlphaScreen BAZ2B-H3K14Ac peptide displacement; Potency, µM (doses to about 114 µM), for inactives: at the top dose activity change, negative = inhibition, most hits filed as inhibitors; Bromodomain adjacent to zinc finger domain protein 2B (Homo sapiens), Q9UIF8; further: potency means the concentration at half of the fitted maximal effect; on the % scale 0 is the no-effect control and ±100 the full control effect; nearly all actives have a fitted effect of over 60% in size
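Compounds, titrated to a top concentration of 110 uM, were incubated 30 min at room temperature with preformed BAZ2B/acetyl-K14 H3 peptide complex (50 nM each). Proximity signal was measured by AlphaScreen after 20 min with beads.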
JMJD2A Tudor inh – qHTS Assay for Inhibitors of JMJD2A-Tudor Domain. Lysine-specific demethylase 4A (Homo sapiens), O75164. AlphaScreen JMJD2A-Tudor / H3K4me3 peptide binding. Potency, µM (doses to about 114 µM), without a hit: top-dose activity change, negative = inhibition, hits mostly inhibitors. 390,000 compounds, 4.4% hits; further: potency means the concentration at half of the fitted maximal effect; on the % scale 0 is the no-effect control and ±100 the full control effect; nearly all actives have a fitted effect of over 50% in size
* hit, by the source's call; ? = inconclusive; nt = no result shown; [ ] = dose if it differs, or a comment. Sampled rows, rich in hits. Any-hit rate of the full collection: about 5.3%. Unless noted, the call rests on the fitted dose curve; in most records, active means well fitted inhibition curve with a large enough effect; inconclusive means small, poorly fitted or top-dose-only effect; inactive means no such curve, though single readings can be large or run the other way.

SMILES	TDP1 inh	Six1-Eya2 blk	CtBP-E1A blk	HP1b chromo inh	BAZ2B block	JMJD2A Tudor inh
COC(=O)c1c(C)n(Cc2ccco2)c2ccc(O)cc12	2%	-8	-9	13%	-35%	-12%
CC(=O)c1c(C)n(CC2CCCO2)c2ccc(O)cc12 (stereo unspecified)	-2%	1	6	7%	7%	-10%
NC(=O)CNC(=O)[C@H](Cc1ccccc1)NC(=O)[C@H](CCCN=C(N)N)NC(=O)[C@@H](N)Cc1ccc(O)cc1	4%	nt	nt	nt	nt	nt
O=C(N/N=C/c1c(O)n(Cc2ccccc2)c(=O)[nH]c1=O)c1ccncc1	9%	-72*	?	18%	50µM*	?
CCN(CC)c1ccc(CN2CC=C(c3ccc(F)cc3)CC2)cc1	10%	?	?	45µM*	79µM*	50µM*
COc1ccc(CCn2c(O)c(/C=N/NC(=O)c3ccncc3)c(=O)[nH]c2=O)cc1OC	8%	?	?	20%	?	-27%
ClCc1ccccn1	14%	nt	nt	nt	nt	nt
CCOc1cc2c(cc1OCC)-n1cccc1C(c1ccccc1O)NC2 (stereo unspecified)	nt	-19	-1	?	50µM*	50µM*
CCCCCCC(=O)N/N=C/c1c(O)n(CCCC)c(=S)[nH]c1=O	8%	?	?	40%	-11%	-24%
NC(=O)c1ccc(N=Cc2c(O)n(Cc3ccco3)c(=O)[nH]c2=O)cc1	28µM*	?	-1	119%	?	?
CCOC(=O)C1CCN(/C=C2/C(=O)NC(=O)N(Cc3ccco3)C2=O)CC1	40µM*	-28	-3	-13%	?	?
COc1cc(Br)cc(CN2CCN(C)CC2)c1O	1%	1	7	20%	?	-16%
Nc1c2c(nc3sc4c(c13)CCCC4)CCCCC2	3%	5	-3	-33%	-8%	79µM*
Cn1c(O)c(C2=NN(C(=O)CCl)C(c3ccccc3)C2)c(=O)n(C)c1=O (stereo unspecified)	5%	-22	nt	24%	-38%	22µM*
COC(=O)C(O)(c1ccc(N(C)C(=O)c2cccs2)cc1)C(F)(F)F (stereo unspecified)	3%	17	-13	-1%	-8%	22µM*
CC(C)Br	11%	nt	nt	nt	nt	nt
Cc1ccc(N2C(=O)NC(=O)/C(=C/c3ccc(-c4ccc(C(=O)O)c(Cl)c4)o3)C2=O)cc1	20µM*	-15	1	24%	?	-20%
CCCn1c(C(C)C)n[nH]c1=S	nt	12	2	31%	3%	?
Cc1ccc(C)c(S(=O)(=O)c2nnn3c2nc(N2CCN(C)CC2)c2sccc23)c1	5%	nt	nt	41%	?	-29%
O=C(O)CP(=O)(O)c1ccc(Cl)cc1	1%	3	1	29%	-36%	40µM*
O=C(CCS(=O)(=O)c1ccccc1)Nc1nnc(-c2ccco2)o1	3%	-9	-14	23%	50µM*	25µM*
CN(C)C(CSC(N)=O)CSC(N)=O	17%	nt	nt	nt	nt	nt
O=C1NC(=S)N(c2ccc(F)cc2)C(=O)/C1=C/c1ccco1	nt	nt	nt	nt	1.8µM*	nt
Cc1coc2c1CCC(C)C2 (stereo unspecified)	5%	nt	nt	nt	nt	nt
COc1ccccc1N1CCN(Cc2ccc(Br)s2)CC1	-7%	-10	-6	?	50µM*	0.89µM*
SMILES	TDP1 inh	Six1-Eya2 blk	CtBP-E1A blk	HP1b chromo inh	BAZ2B block	JMJD2A Tudor inh
O=C1NC(=O)C(Sc2ccccc2[N+](=O)[O-])C(=O)N1	14%	21	-10	?	50µM*	28µM*
CC(C)(C)OOC(=O)c1ccccc1	18%	nt	nt	nt	nt	nt
Clc1cc(Cl)c(Cl)c(Cl)c1	1%	nt	nt	nt	nt	nt
CC(C)CN(CC(C)C)c1ccc(C=C2C(=O)NC(=S)NC2=O)cc1[N+](=O)[O-]	-2%	-27	0	-84%	35µM*	35µM*
Nn1c(COc2ccc(Cl)cc2)n[nH]c1=S	2%	-5	-1	-8%	-14%	32µM*
C=C(C)[C@H]1CN[C@H](C(=O)O)[C@H]1CC(=O)O	-5%[56.1 µM]	4	2	?	nt	40µM*
C=C(C)[C@H]1CN[C@H](C(=O)O)[C@@H]1CC(=O)O	-3%[56.1 µM]	nt	nt	nt	nt	nt
COc1ccc(CCNc2nccn(-c3ccc(C)c(C)c3)c2=O)cc1OC	11%	nt	nt	?	45µM*	-25%
NNC(=O)c1ccc(Cl)cc1	5%	-5	8	40%	-26%	-2%
O=C(Nc1ccc(Br)cc1C(=O)O)c1ccc2c(c1)C(=O)N(Cc1ccccc1)C2=O	1%	-2	-2	-26%	?	50µM*
COc1ccc(CN2C(=O)NC(=O)/C(=C/c3ccc([N+](=O)[O-])o3)C2=O)cc1	0%	nt	nt	nt	14µM*	nt
Nc1ccc(CC(N)c2csc(Nc3ncccn3)n2)cc1 (stereo unspecified)	nt	-67*	-75*	nt	nt	nt
CCC(=O)Nc1cc(C(=O)O)ccc1S(=O)(=O)c1ccc(C)cc1	20µM*	-12	10	8%	?	?
C=C(C)C(N)=O	16%	nt	nt	nt	nt	nt
COc1ccc(OC)c(N2C(=O)NC(=O)/C(=C/c3ccc([N+](=O)[O-])s3)C2=O)c1	3%	0	0	32µM*	40µM*	28µM*
Cc1ccccc1-n1c(/C=C/c2c(C)[nH]c3ccccc23)nc2ccccc2c1=O	6%[12.3 µM]	nt	nt	36%	-17%	-30%
COc1ccc(CCN(C)Cc2ccc(F)cc2F)cc1OC	3%	-2	-2	?	?	4µM*
O=C=NCCCCN=C=O	6%	nt	nt	nt	nt	nt
Cc1oc(-c2ccccc2)nc1CN1C(=O)CN=C(c2ccccc2)c2ccccc21	5%	0	-1	-1%	?	?
Cc1cc(N2C(=O)C3CCCN3C2c2ccccc2)no1 (stereo unspecified)	8%	-9	-5	-25%	?	28µM*
CCn1cc(C(=O)O)c(=O)c2ccc(C)nc21	7%	0	8	6%	79µM*	-17%
O=C(Cn1c(=O)n(Cc2ccccc2)c(=O)c2sc3ccccc3c21)NCc1ccccc1Cl	4%	nt	nt	63%	-32%	-5%
